An excerpt weighted towards active compounds, which were near 4.3% of everything screened.
ADAM17 inh: inhibits human ADAM17. 370,000 tested, 0.83% active. recombinant ADAM17, EDANS/DABCYL FRET peptide cleavage. inhibition, % at 6.95 µM. AID 720648. P78536;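 active = inhibition above the mean of compounds lying between control limits plus 3 SD, set per campaign, cut at about 8.5% in these data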;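 note: 0% = DMSO-only wells as the low control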
FAS TE block: inhibitors of human fatty acid synthase thioesterase domain. recombinant FAS-TE, OMFH fluorogenic substrate, fluorescence endpoint. inhibition, % at 15 µM. 360,000 tested, 0.67% active. AID 602261;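 active = compounds whose normalised, plate-corrected inhibition of enzyme fluorescence in the single-dose primary screen is 50% or more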;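 note: 0% = DMSO with enzyme and 100% = substrate without enzyme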
NR3A LBD binder: modulators (binders) of human NR3A ligand-binding domain. 340,000 tested, 2.5% active. NR3A LBD differential scanning fluorimetry, Tm shift; 0% = protein alone, 100% = glycine-bound protein. AID 1259313. Tm shift relative to glycine control, % at 25 µM;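 active = melting temperature shift of at least 10% of the positive control shift, at one fixed dose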
sPLA2-III inh: Inhibits HGIII-sPLA2 liposome hydrolysis, primary screen; Q9NZ20; QFRET BODIPY PC-A2 liposome hydrolysis, fluorescence; inhibition, % at 12.2 µM; 370,000 tested, 0.56% active; AID 743126;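 active = inhibition above mean plus 3 SD of compounds lying within the high and low control bounds, cut at about 19% in these data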;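 note: 0% = median of test compound wells and 100% = no enzyme DMSO wells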
ADAM10 inh: inhibitors of human ADAM10; inhibition, % at 7 µM; AID 720582; O14672; recombinant ADAM10, EDANS/DABCYL FRET peptide cleavage, 3 h; 370,000 tested, 0.62% active;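 active = inhibition above a per-campaign cutoff equal to the mean of compounds falling between control-based bounds plus 3 SD, cut at about 20% in these data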;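 note: 0% = DMSO wells while the 100% control is not disclosed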
Starred values were filed as active, the others as inactive; i = inactive; / = no result shown.

SMILES	ADAM17 inh	FAS TE block	NR3A LBD binder	sPLA2-III inh	ADAM10 inh
CCOc1ccc(CCNC(=O)c2cc3sccc3n2CC)cc1OC	2	/	/	-7	0
COC(=O)c1ccc(CSc2nc3ccccc3c(=O)n2C)o1	1	8	1	1	2
COc1ccccc1/C=C/C(=O)OCC(=O)c1c[nH]c2ccccc12	-11	15	11*	-23	-49
Cc1cc(C)c2nc(NC(=O)[C@@H](NC(=O)c3cccc(S(=O)(=O)N4CCOCC4)c3)C(C)C)sc2c1	1	9	34*	-15	-7
COc1cc(NS(=O)(=O)c2ccc(F)cc2)c(C(=O)O)cc1OC	-4	-1	12*	-4	1
Cc1[nH]n(-c2c(Cl)cc(Cl)cc2Cl)c(=O)c1C=Nc1ccc(S(=O)(=O)N2CCOCC2)cc1	1	7	11*	-2	9
FC(F)(F)c1ccccc1/C=N/N1CCN(Cc2ccccc2)CC1	-3	14	18*	16	-1
COc1ccc(NC(C)C(=O)Nc2ccc(C#N)cc2)cc1Cl (configuration not stated)	-4	5	-8	-9	7
COC(=O)/C(=C/c1c[nH]c2ccccc12)NC(C)=O	2	-8	-2	-2	0
O=C(Nc1ccccc1)Nc1cc([N+](=O)[O-])ccc1F	-3	39	20*	1	-6
O=C(c1ccc(Cl)cc1)c1cc([N+](=O)[O-])ccc1N1CCOCC1	3	41	6	-7	5
O=C(Nc1ccccc1O)c1ccccc1O	2	-10	15*	-2	-5
COc1ccccc1NC(=O)Nc1nc(CC(=O)Nc2ccc(F)c(F)c2)cs1	-1	20	34*	5	2
C(=N\Nc1nc2ccccc2[nH]1)/c1ccccc1	-4	-2	-9	-1	-1
O=C(Nc1nc2c(s1)CCCC2)c1ccc(Br)o1	-2	-2	11*	2	9
Cc1cccc(N=Nc2c(N)n[nH]c2-c2ccc(Cl)cc2)c1	7	22	34*	-24	10
CCOC(=O)N1CCN(C(=O)C[C@H]2C[C@@]3(C(=O)OC)C(=C[C@H](COCc4ccccc4)O[C@@H]3C)N(Cc3ccco3)C2=O)CC1	3	/	/	1	2
CCOc1ccc(NC(=O)CN(C)c2ccc(S(=O)(=O)N(C(C)C)C(C)C)cn2)cc1OCC	1	2	17*	-2	2
O=C(NC(=S)NC1CCCCC1)c1ccccc1[N+](=O)[O-]	-6	12	18*	3	3
O=C(Nc1ccc(NC(=O)c2cccs2)cc1)c1ccco1	-3	-12	20*	-2	-3
CCCN1CCS(=O)(=O)N(Cc2cn(Cc3ccc(Cl)cc3)nn2)C(C(=O)OC)C1 (configuration not stated)	-1	/	/	1	-3
COc1ccc([C@H]2OC(=O)C[C@@H]2C(=O)N2CCN(c3ccccc3Cl)CC2)cc1OC	-1	/	/	5	-5
O=C(Nc1cccc(Cl)c1)Nc1ccc2c(c1)C(=O)OC2	2	-3	31*	2	2
Cc1c(C)n(Cc2ccc(-c3ccccc3C(=O)O)cc2)c2ccc(C(=O)N[C@@H](C)c3ccc([N+](=O)[O-])cc3)cc12	-4	/	/	-41	7
Cc1ccc(C2=CCN(C)C(=O)N2c2ccccc2)cc1	-2	/	/	9	-3
SMILES	ADAM17 inh	FAS TE block	NR3A LBD binder	sPLA2-III inh	ADAM10 inh
COc1ccc(C(=O)NCCN2C(=O)C3C4C=CC(C4)C3C2=O)cc1OC (configuration not stated)	0	/	/	1	1
O=C(NC1CCCCN(Cc2ccc(OC(F)(F)F)cc2)C1=O)c1cccc(C(F)(F)F)c1 (configuration not stated)	-3	/	/	13	2
COC(=O)C[C@H]1CC[C@@H]2[C@H](COc3ccc(NC(=O)c4cnccn4)cc3C(=O)N2C)O1	-1	/	/	6	0
CCn1c2ccccc2n2c(=O)c(=O)n(CC(=O)Nc3ccc(C(C)C)cc3)nc12	-1	1	13*	-8	0
CC(OC(=O)c1ccc([N+](=O)[O-])o1)C(=O)Nc1nc(-c2ccc(F)c(F)c2)cs1 (configuration not stated)	-1	10	15*	13	-9
O=C(c1ccccc1)N1N=C(c2ccc(F)cc2)CC1c1ccc(F)cc1 (configuration not stated)	1	7	-1	-1	6
COc1ccccc1CCNC(=O)Nc1cccc([N+](=O)[O-])c1	0	26	-1	-8	-5
O=C(Cn1cc(COc2ccc(Br)cc2)nn1)c1ccc(O)cc1	1	-2	-11	-34	-5
O=C(N/N=C/c1ccc(-c2cccc([N+](=O)[O-])c2)o1)[C@H]1C[C@@H]1c1ccccc1	6	30	15*	3	9
CN(CCc1ccccc1)C(=O)c1ccc(NC(=O)Cc2ccc(NC(=O)C3CCCN(C(=O)CCc4ccccc4)C3)cc2)cc1 (configuration not stated)	7	5	11*	-39	15
CCOc1ccc(NC(=O)CN(C)C(=O)C2CC2C)cc1OCC (configuration not stated)	-2	-6	-1	4	-1
O=C(CN1CCN(c2ccccc2Cl)CC1)NC1CCCc2ccccc21 (configuration not stated)	-2	17	4	6	2
Cc1ccc(NC(=S)N(Cc2cccc(Br)c2)CC2CCC(C(=O)O)CC2)cc1 (configuration not stated)	5	-1	13*	-2	-1
Cc1cccc(NC(=O)CSc2nsc(SCC(=O)Nc3cccc(C)c3)c2C#N)c1	-7	31	14*	4	0
CCOc1ccc(Oc2c(Cl)c(Br)nn(Cc3cccc4ccccc34)c2=O)cc1	-3	/	/	4	-4
COc1ccc(CC(=O)Nc2cccc(SC)c2)cc1	-2	3	16*	-10	-2
c1csc(-c2nc3c4ccccc4c4ccccc4c3[nH]2)c1	-156	23	28*	-30	i
Cc1ccc(-c2n[nH]c(=S)n2/N=C/c2sccc2C)cc1	-4	-1	15*	10	-2
Cc1cccnc1NC(=O)c1csnn1	-2	-4	10*	0	-2
Cc1ccc(NC(=O)c2cccs2)cc1[N+](=O)[O-]	2	9	2	-2	1
COc1ccc(NC(=O)Nc2cccc(C(F)(F)F)c2)cn1	2	6	26*	-15	8
Oc1c(/C=N/Nc2cccc3cccnc23)ccc2ccccc12	-6	29	32*	6	-19
CCCc1nn(C)c(C(=O)Nc2ccc3ccccc3c2)c1Cl	3	17	17*	-3	3
COc1ccc(NC(=O)c2ccc(NCCCN3CCOCC3)c([N+](=O)[O-])c2)cc1	4	4	14*	1	5
COc1ccc(C(=O)Nc2ccc(OC)c([N+](=O)[O-])c2)cc1Br	-1	6	30*	-3	-1
Cc1ccc(CNC(=O)OC(C)(C)C)c(/C=C/S(=O)(=O)NC2CCCC2)c1	-3	/	/	5	0

Bioassay records: PubChem BioAssay, several laboratories
